The full ranking holds about 1,700 compounds; the median of “T2 sensor activation Q score (MG/GFP ratio z-score vs DMSO controls)” is about 0.3, and the highest 2% start at about 1.9. The list comes from a sample in which the highest values are over-represented; it also holds similar structures and randomly drawn compounds.
tested on: ppGalNAc-T2 sensor; experiment: T2 sensor activation Q score (MG/GFP ratio z-score vs DMSO controls) (SD units); higher = more sensor activation (inhibition of ppGalNAc-T2 glycosylation); conditions: HEK293 sensor cells; 10 µM; 6 h
Procedure: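 Cells were treated with compound at 10 uM for 6 h, then MG/GFP ratio was read by flow cytometry (10,000 cells per well, duplicate wells). Q = (R - R_neg)/SD_neg relative to DMSO vehicle controls; the signal rises when the glycosyltransferase is inhibited.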

First: c1coc(CNc2ncnc3[nH]ncc23)c1
Second: CCCCSc1ncnc2[nH]ncc12
The “T2 sensor activation Q score” value of the first is higher: 0.7 for the first, 0.45 for the second.

Compared with `O=C(O)/C=C/C(=O)N1Cc2cc3ccccc3nc2C1`, `O=C(C=Cc1ccc(O)c(O)c1)c1ccccc1O` is lower in “T2 sensor activation Q score” value: -0.3 for the first, -0.4 for the second.

Compared with `CCCCN1C(=O)CC2CCOC21C` (stereo not drawn), `CCN1CCCC(Sc2nc3c([nH]2)c(=S)n(C)c(=O)n3C)C1` (stereo not drawn) is higher in “T2 sensor activation Q score” value: -0.45 for the first, 0.45 for the second.

Compared with `CN1C(=C=Cc2cc(I)c(O)c(I)c2)C(C)(C)c2ccccc21`, `Cc1ccc(Cl)cc1NC(=O)c1cc2ccccc2cc1O` is lower in “T2 sensor activation Q score” value: 3.65 for the first, -0.35 for the second.

First: Cc1nnc(-n2cccc2)s1
Second: CC1=NCC(C)c2ccccc21 (stereo not drawn)
The “T2 sensor activation Q score” value of the first is lower: 1.4 for the first, 3.25 for the second.

First: Clc1ccc(Oc2nc3c(Cl)cccc3s2)cc1Cl
Second: O=C(Nc1nc2ccccc2s1)Nc1ccc([N+](=O)[O-])cc1Cl
The “T2 sensor activation Q score” value of the first is higher: 0.85 for the first, 0.35 for the second.

Compared with `Nc1n[nH]c(CO)n1`, `Nc1n[nH]c(-c2ccccc2)n1` is lower in “T2 sensor activation Q score” value: 1.95 for the first, 0.75 for the second.

Going from `C(COC1CC2CC1C1C2CC2OC21)OC1CC2CC1C1C2CC2OC21` (stereo not drawn) to `C1C2CC3C1C3/C2=N\N=C1/C2CC3C(C2)C13`, the “T2 sensor activation Q score” value rises from 0.15 to 0.3.

Compared with `CC(C)C[C@H](NC(=O)[C@H](CCc1ccccc1)NC(=O)CN1CCOCC1)C(=O)N[C@@H](Cc1ccccc1)C(=O)N[C@@H](CC(C)C)C(=O)[C@@]1(C)CO1`, `O=C(/C=C/c1ccccc1)CC(c1ccccc1)N1CCOCC1` (stereo not drawn) is higher in “T2 sensor activation Q score” value: -1.65 for the first, -0.6 for the second.

Compared with `O=C1c2cccc(Sc3ccccc3)c2C(=O)c2c(Sc3ccccc3)cccc21`, `O=C1c2ccccc2C(=Cc2cccnc2)c2ccccc21` is higher in “T2 sensor activation Q score” value: -0.5 for the first, 0.2 for the second.

Compared with `S=c1nc[nH]c2c1ncn2C1CCCC1`, `Nc1o[nH]c(=O)c1C1CCCCC1` is lower in “T2 sensor activation Q score” value: 1.4 for the first, -0.8 for the second.

Going from `COc1ccc2nc3cc(Cl)ccc3c(Nc3cc(C(C)C)c(O)cc3C)c2c1` to `CCOC(=O)Nc1ccc2nc(Sc3ccc(Cl)cc3)sc2c1`, the “T2 sensor activation Q score” value falls from 0.55 to 0.35.

Going from `N#Cc1nnn(-c2ccc(Cl)cc2)c1N` to `CSC1=NC=C(C#N)C2=NC(c3ccc(Cl)cc3)NN12` (stereo not drawn), the “T2 sensor activation Q score” value rises from 1 to 2.45.

Going from `Cc1c(Cl)cccc1Nc1ncccc1C(=O)OCC(O)CO` (stereo not drawn) to `O=C(Nc1ccc(Br)cc1)Nc1ccccc1Cl`, the “T2 sensor activation Q score” value falls from -0.65 to -0.9.

Compared with `CN(C)c1ccc(C(c2ccc(N(C)C)cc2)c2ccc([N+](=O)[O-])cc2)cc1`, `O=C(c1ccccc1)c1ccc(Sc2ccc([N+](=O)[O-])cc2)cc1` is higher in “T2 sensor activation Q score” value: 0.55 for the first, 7.7 for the second.

First: CCSc1nc(O)cc(=O)[nH]1
Second: CCOCc1cc(=O)[nH]c(SC)n1
The “T2 sensor activation Q score” value of the first is lower: -0.9 for the first, -0.05 for the second.

First: CC(=O)[C@H]1CC[C@H]2[C@@H]3CCC4=CC(=O)C=C[C@]4(C)[C@H]3C(=O)C[C@]12C
Second: C/C(=N/O)[C@H]1CC[C@H]2[C@@H]3CC[C@@H]4C/C(=N\O)CC[C@]4(C)[C@H]3[C@@](C)(O)C[C@]12C
The “T2 sensor activation Q score” value of the first is higher: 1.65 for the first, 0.5 for the second.

First: Cc1ccc(S(=O)(=O)Oc2cc(N)c3c(n2)CCC3)cc1
Second: Cc1ccc(S(=O)(=O)CCOC(=O)CNC(=O)OCc2ccccc2)cc1
The “T2 sensor activation Q score” value of the first is higher: 0.3 for the first, -0.1 for the second.

Going from `Clc1ccc(Nc2nnc(-c3ccc4c(c3)OCO4)o2)cc1` to `Cn1ncc2c(Nc3ccc([N+](=O)[O-])cc3)nc(Cl)nc21`, the “T2 sensor activation Q score” value rises from -0.7 to -0.5.

`O=C(O)c1cc(O)ccc1N=Nc1ccccc1` and `O=C(c1ccccc1)c1ccc(-c2ccc(O)cc2)cc1` are the same in “T2 sensor activation Q score” value: 1.55 for the first, 1.55 for the second.

Going from `CCC(=Cc1ccc(CC)cn1)CC` to `CN(C)C=Nc1ccc(Cl)c(Cl)c1`, the “T2 sensor activation Q score” value falls from 1.85 to -1.85.

Going from `C(=C\c1ccccn1)/c1ccccn1` to `O=[N+]([O-])c1cccc(/C=C/c2ccccn2)c1`, the “T2 sensor activation Q score” value falls from 2.1 to -1.2.

Going from `C(=C\CSc1ccccn1)/CSc1ccccn1` to `C(=N\Nc1nnn(Cc2ccccc2)n1)/c1ccccc1`, the “T2 sensor activation Q score” value rises from -0.6 to 0.5.

Going from `CC(=O)c1c(O)c(C)c(O)c2c1OC1=CC(=O)/C(=C(/C)N)C(=O)C12C` (stereo not drawn) to `COC(=O)c1cc2c(n1S(=O)(=O)c1ccc(C)cc1)C(=O)C(=O)c1[nH]cc(C(=O)OCc3ccccc3)c1-2`, the “T2 sensor activation Q score” value rises from -1.2 to 2.

Compared with `C/C=C1\NC(=O)[C@H]2CSSCC/C=C/[C@H](CC(=O)N[C@H](C(C)C)C(=O)N2)OC(=O)[C@H](C(C)C)NC1=O`, `Cc1c2oc3c(C)ccc(C(=O)N[C@@H]4C(=O)N[C@H](C(C)C)C(=O)N5CCC[C@H]5C(=O)N(C)CC(=O)N(C)[C@@H](C(C)C)C(=O)O[C@@H]4C)c3nc-2c(C(=O)N[C@@H]2C(=O)N[C@H](C(C)C)C(=O)N3CCC[C@H]3C(=O)N(C)CC(=O)N(C)[C@@H](C(C)C)C(=O)O[C@@H]2C)c(N)c1=O` is lower in “T2 sensor activation Q score” value: 3 for the first, -1.15 for the second.

Going from `CN(C)c1nc(Cl)nc2c1nc(Cl)n2C1CCCCO1` (stereo not drawn) to `Cn1c(=O)c2c(nc(N3CCCCC3)n2C)n(C)c1=O`, the “T2 sensor activation Q score” value falls from 1.4 to -0.7.

Compared with `C1COCCN1.O=C(O)C(C=C(Cl)Cl)N1CCOCC1` (stereo not drawn), `CCN1CCCCC(=NO)C(=NO)CCCC1` is lower in “T2 sensor activation Q score” value: 2.65 for the first, 1.05 for the second.

Compared with `CCCCCCCCC(=O)c1c(OC)oc(C=O)cc1=O`, `CCOC(=O)Cc1cc(=O)c2cc(C)ccc2[nH]1` is higher in “T2 sensor activation Q score” value: 0.5 for the first, 0.8 for the second.

Going from `COC(=O)c1c(-c2ccccc2)[nH]c(-c2nccc3ccccc23)c1C(=O)OC` to `COc1ccccc1NC(=O)Oc1cccc(OC(=O)c2ccccc2)c1`, the “T2 sensor activation Q score” value rises from -0.35 to 0.2.

First: COc1cc(NC(=O)CCl)ccc(=O)c1
Second: COc1ccc(OC(=O)Nc2ccc([N+](=O)[O-])cc2OC)cc1
The “T2 sensor activation Q score” value of the first is lower: 0.6 for the first, 0.95 for the second.

Compared with `Cc1cc(-n2cnc3c(=O)[nH]cnc32)ccc1N`, `Cc1cc2cc3c(=O)[nH]c(=O)[nH]c3nc2cc1C` is lower in “T2 sensor activation Q score” value: 1.35 for the first, -0.35 for the second.

Going from `CS/C(=C\c1ccc(C(=O)c2ccc(C)cc2)n1C)[S+](C)[O-]` (stereo not drawn) to `CSC(=O)NC(=O)NC(=O)c1ccc([N+](=O)[O-])cc1`, the “T2 sensor activation Q score” value falls from 5.35 to 1.05.

Going from `NC(=O)NC(=O)c1nccnc1C(=O)O` to `CC(=O)NC1=C/C(=C\[N+](=O)[O-])C=C1O`, the “T2 sensor activation Q score” value falls from -0.2 to -0.65.

Compared with `O=C(c1ccccc1)c1ccccc1C(=O)c1ccccc1`, `COc1ccc(-c2cc(-c3ccccc3)c(-c3ccccc3)nn2)cc1` is lower in “T2 sensor activation Q score” value: 0.65 for the first, -0.95 for the second.

First: COC(=O)C[C@](O)(CCCC(C)(C)O)C(=O)O[C@@H]1C(OC)=C[C@]23CCCN2CCc2cc4c(cc2[C@H]13)OCO4
Second: COc1c(O)ccc2c1CN1CCc3cc4c(cc3C1C2)OCO4 (stereo not drawn)
The “T2 sensor activation Q score” value of the first is higher: 4.5 for the first, -1.3 for the second.

First: C[C@]12CC[C@H](O)CC1=CC[C@@H]1[C@@H]2CC[C@]2(C)c3[nH]ncc3C[C@@H]12
Second: CC(C)NCC1CCc2cc(CO)c([N+](=O)[O-])cc2N1 (stereo not drawn)
The “T2 sensor activation Q score” value of the first is higher: 0.2 for the first, -0.55 for the second.

Going from `COc1ccc(C(=S)N2CCN(c3ccccc3C)CC2)cc1` to `CCOC(=O)N1CCN(Cc2c(O)ccc3ccccc23)CC1`, the “T2 sensor activation Q score” value rises from -0.85 to -0.05.

First: CCn1c(=O)n(C)c2c(=O)n(C)c(=O)n(C)c21
Second: CCCc1nc2c([nH]1)c(=O)n(C)c(=O)n2C
The “T2 sensor activation Q score” value of the first is lower: -1.1 for the first, 1.8 for the second.

Compared with `Cn1c(=O)c2[nH]c(N3CCCCC3)nc2n(C)c1=O`, `Cn1c(=O)c2c(nc(Cc3ccccc3)n2C)n(C)c1=O` is lower in “T2 sensor activation Q score” value: 2.15 for the first, 1.35 for the second.

Going from `N#CC1C(=O)NC(=O)C(C#N)C12CCCC(C(F)(F)F)C2` (stereo not drawn) to `OC(c1cc(-c2ccc(C(F)(F)F)cc2)nc(C(F)(F)F)c1)C1CCCCN1` (stereo not drawn), the “T2 sensor activation Q score” value rises from 0.45 to 0.5.

Compared with `Nc1ccc(SCc2nc3cccc4c3n2CCC4)cc1`, `CCOc1ccc(/C=C2\CCc3ccccc3C2=O)cc1` is higher in “T2 sensor activation Q score” value: 0.35 for the first, 0.5 for the second.

Compared with `Cn1c2c(sc1=O)CCC2`, `CCOC(=O)Nc1ccc2nc(N3CCCCCC3)sc2c1` is higher in “T2 sensor activation Q score” value: -0.4 for the first, 0.95 for the second.

First: C#CCSc1n[nH]c(-c2ccco2)n1
Second: Cc1nc(SCC(=O)O)n[nH]1
The “T2 sensor activation Q score” value of the first is higher: 1.7 for the first, -1.55 for the second.

Going from `COc1ccc(Cc2nnc(SC)n2-c2ccc(F)cc2)cc1OC` to `COc1cc2c(cc1OC)C(=O)Cc1ccc3c(c1CN(C)CC2)OCO3`, the “T2 sensor activation Q score” value rises from 0.45 to 1.1.

Compared with `Cc1ccc(NC(=O)NNC(=O)CSC2CCc3ccccc32)c(C)c1` (stereo not drawn), `CCOC(=O)N1C/C(=C\c2ccccc2)C(=O)/C(=C/c2ccccc2)C1` is higher in “T2 sensor activation Q score” value: -1.2 for the first, 2.95 for the second.

First: O=C(Nc1ccsn1)c1ccc(Cl)cc1Cl
Second: CN(C)c1ccc(/C=N\NC(=O)c2cnc3ccccc3c2)cc1
The “T2 sensor activation Q score” value of the first is higher: 1.25 for the first, -0.3 for the second.

First: Nc1ccn(C2OC(CCl)C(O)C2O)c(=O)n1 (stereo not drawn)
Second: O=C1C2C3C=CC(O3)C2C(=O)N1Nc1ccccc1 (stereo not drawn)
The “T2 sensor activation Q score” value of the first is lower: -0.65 for the first, 0.25 for the second.

Compared with `Nc1ccc(-c2nc3nc(N)nc(N)c3nc2-c2ccc(N)cc2)cc1`, `S=c1[nH]c2ccccc2c2ccccc12` is lower in “T2 sensor activation Q score” value: 4.95 for the first, 1.95 for the second.

Going from `CCN(CC)CCNc1c(C)cc(CO)c(Cl)c1C` to `CCN(CC)CCN1c2ccccc2Sc2ccc3ccccc3c21`, the “T2 sensor activation Q score” value falls from 0.25 to -0.8.

Compared with `C#CC(C)OCC1CNC(=S)O1` (stereo not drawn), `S=c1cn[nH]c2ccccc12` is higher in “T2 sensor activation Q score” value: -1.4 for the first, 0.55 for the second.

First: NS(=O)(=O)c1cc2c(cc1Cl)NC(CC1CCCC1)NS2(=O)=O (stereo not drawn)
Second: S=c1[nH]c2ccccc2n2cccc12
The “T2 sensor activation Q score” value of the first is lower: 0.8 for the first, 1.1 for the second.

With `O=[N+]([O-])c1ccc2c3ccccc3[s+]([O-])c2c1` (stereo not drawn) the “T2 sensor activation Q score” value was 0.25.
